In the supplement of paper PMC6555819:

How the values were obtained:
Experiment in all cases: PBM binding z-score (relative to random genomic background probes); higher = stronger binding; sequences stand for … in GC…GCGATTGACAGCGTAGAATGAAGG
[1] = system: FXR:RXRa (NR concentration 270 nM, RXRa partner concentration 90 nM)
Outline: (§1)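 The probes on custom Agilent 4×180K protein-binding microarrays were double-stranded, with 34-nt variable regions bearing direct-repeat seeds, single-nucleotide variants, half-site ablations and random human genomic background sequences. Incubation lasted 1 h with ligand-free nuclear receptor dimers in PBS pH 7.4, 2% milk, 0.02% Triton X-100, 1 mM DTT, 0.2 mg/mL BSA and 0.4 mg/ml salmon testes DNA. Antibodies against each partner (one per run) detected bound dimers, and fluorescence scans were regression-normalized. Binding z-scores take the random background probes as reference.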

[2] = system: LXRa:RXRa (NR concentration 270 nM, RXRa partner concentration 90 nM)
Outline: as §1

[3] = system: LXRa homodimer (NR concentration 270 nM)
Outline: as §1

[4] = system: LXRb:RXRa (NR concentration 270 nM, RXRa partner concentration 90 nM)
Outline: as §1

[5] = system: LXRb homodimer (NR concentration 270 nM)
Outline: as §1

[6] = system: PPARa:RXRa (NR concentration 270 nM, RXRa partner concentration 90 nM)
Outline: as §1

[7] = system: PPARg:RXRa (NR concentration 180 nM, RXRa partner concentration 90 nM)
Outline: as §1

[8] = system: PPARg:RXRa 270nM:90nM, anti-RXR (NR concentration 270 nM, RXRa partner concentration 90 nM)
Outline: as §1

[9] = system: PPARg:RXRa 30nM:10nM, anti-RXR (NR concentration 30 nM, RXRa partner concentration 10 nM)
Outline: as §1

[10] = system: PPARg:RXRa 90nM:30nM, anti-RXR (NR concentration 90 nM, RXRa partner concentration 30 nM)
Outline: as §1

Row | Sequence | PBM binding z-score [1] | PBM binding z-score [2] | PBM binding z-score [3] | PBM binding z-score [4] | PBM binding z-score [5] | PBM binding z-score [6] | PBM binding z-score [7] | PBM binding z-score [8] | PBM binding z-score [9] | PBM binding z-score [10]
1 | TGAATGAGGTTATGAGATCAGGGAACGTTGCAAA | 1.67 | 1.4 | -0.558 | 0.95 | -0.381 | 3.11 | 1.64 | 1.96 | 0.899 | 1.31
2 | ACTATTAGTTGAGAAGAGGGCAACCGATAGGTTG | 0.199 | 0.323 | 0.0723 | -0.0222 | 0.248 | 0.44 | 0.56 | 0.246 | 0.12 | 0.365
3 | GGAACGAGAGCATTCGAGTTGATAGCATGGCGAT | -0.374 | -1.05 | -0.97 | -1.11 | -1.55 | -0.713 | 0.37 | -0.536 | -0.607 | -0.728
4 | TCATATAGCTAAACAGGTGAAAGTCCGTAAGTTA | -0.237 | -0.00497 | -0.0906 | 0.338 | -0.588 | 1.08 | 0.667 | 1.92 | 2.64 | 2.23
5 | TTACCAAGGTGTAGGTCGTTGATCCCTCTGTAGA | 0.674 | 1.15 | 0.0593 | 0.801 | -0.638 | 0.814 | -0.0136 | 1.68 | 0.61 | 1.52
6 | GCTGCTAGGTCAGGTTGATCAGCTAACGGGTACG | 1.01 | 0.585 | -0.478 | 0.353 | -0.451 | 1.47 | 0.663 | 0.926 | -0.231 | 0.36
7 | TCTAGCAGGCCAGAGGGTCACTCAAGAGGTACGG | 0.812 | 1.03 | -0.601 | 0.926 | -1.51 | 2.39 | 1.43 | 2.72 | 2.09 | 2.57
8 | ATAGGTAGGTTAGCTGGGGTCATTCAGACTAGGC | 4.92 | 5.76 | 2.97 | 4.81 | 1.29 | 4.82 | 2.59 | 3.65 | 1.45 | 2.69
9 | CTTCGGAGGACAACAGGAGGTCAGAGCTGCCAGA | 1.34 | 2.65 | 2.21 | 1.45 | -0.45 | 2.23 | 0.516 | 0.602 | -0.765 | 0.051
10 | ATCGAAAGGTCGAAGTTGAGTATACCCACCCGAA | 4.36 | 3.82 | 0.667 | 3.19 | 1.03 | 4.79 | 3.29 | 3.96 | 1.49 | 3.12
11 | TGAATGAGGTTAAAGATCAGGGCACGTGGCGTCG | 2.95 | 2.69 | 0.0826 | 1.81 | 0.456 | 4.53 | 5.69 | 6.11 | 4.67 | 6.24
12 | ACTAGTTGGTGAGCTGAGGTCACACACAATTCGG | 2.78 | 2.49 | 1.5 | 2.85 | 0.277 | 3.35 | 1.49 | 2.09 | 0.341 | 1.3
13 | GCCACTGGGGCATCAGCAGGTTACCATAACTTAA | -0.242 | -0.416 | -0.158 | 0.103 | -1.12 | 1.28 | 1.72 | 1.82 | 0.184 | 0.914
14 | TCATAGAGGTAAAGGTGAAAGTCGAACGATATGA | 1.13 | 1.35 | -0.575 | 1.3 | -0.862 | 3.63 | 3.74 | 5.04 | 3.97 | 4.88
15 | CCTACTGGGCCAGGAAAGGTCATTGATTCAGTGA | 3.42 | 4.12 | 3.32 | 3.74 | -0.202 | 4.18 | 1.95 | 3.03 | 0.929 | 2.15
16 | CTGAGTAGGTTATGGGGCATTCAGGCAACGGTGA | 0.204 | 0.0795 | 0.0598 | 0.763 | -0.118 | 2.8 | 4.62 | 5.02 | 3.08 | 5.01
17 | TGAATGAGGTTAAAGATCCGGGAACGTGGCGTCG | 2.36 | 1.91 | -0.227 | 1.13 | 0.309 | 3.14 | 2.27 | 3.37 | 1.55 | 2.9
18 | ATCGAAAGGTCGACGAGGTGAGTGTACACCGTTT | 4.72 | 3.35 | 0.236 | 2.78 | 0.198 | 4.42 | 2.9 | 3.72 | 1.14 | 2.63
19 | GCGACAGGGGCATCAGCAGGTTACCATAACTTAA | 0.0406 | 0.297 | -0.329 | 1.42 | -0.683 | 1.33 | 0.386 | 0.0152 | -0.411 | -0.547
20 | CCGACTGCGGCATAAGGTTACCATAAGCCAGCCC | 0.434 | 1.84 | -0.038 | 0.877 | -0.74 | 0.702 | 0.575 | 0.243 | -0.468 | -0.29
21 | TCTCGGAGGACACGGAAGGTCAGAGCTCGACATC | 2.08 | 1.8 | 1.19 | 1.33 | -0.694 | 2.04 | 0.365 | 1.4 | 2.23 | 1.53
22 | ACTAGCAGGCCTAGTTTGGGTCACTCAAACAAAG | -0.223 | -0.267 | -0.434 | 0.356 | -0.757 | 1.13 | -0.314 | 0.138 | -0.572 | -0.184
23 | GCGACTGGGGCATCAGTAGGTTACCATAACTTAA | -0.329 | -0.299 | -0.273 | 0.586 | -0.678 | 1.55 | 1.69 | 1.5 | 0.0376 | 0.86
